# Test results: PubChem BioAssay
# Active and inactive are the calls of the source.
# Columns and labels:
# [1] = compound effects on differentiated 3T3-L1 adipocyte viability – cell-based, 3T3-L1 adipocytes, calcein-AM fluorescence, 48 h, basal, profiling panel (AID 1163); settings: 3T3-L1 adipocytes viability, higher = more signal
# [2] = compound effects on hepatocellular carcinoma cell viability – HepG2, calcein-AM fluorescence, 48 h, basal, profiling panel (AID 1164); settings: higher = more signal
# [3] = compound effects on multiple myeloma cell viability – MM1S, calcein-AM fluorescence, 48 h, basal, profiling panel (AID 1165); settings: higher = more signal;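 further: viability of MM1S multiple myeloma cells under basal unstimulated conditions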
# [4] = calcein-AM signal in unstimulated myeloma cells – cell-based, calcein-AM fluorescence, 48 h, PK04 Diversity Set, profiling panel (AID 1166); settings: RPMI8226 myeloma viability, higher = more signal;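 further: cells grown under basal conditions without added stimulus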
# [5] = JC-1 mitochondrial signal, unstimulated HepG2 cells – cell-based, JC-1 fluorescence, 24 h, 100 nL compound, profiling panel (AID 1167); settings: HepG2 mitochondrial potential, higher = more signal
# [6] = JC-1 mitochondrial signal, unstimulated adipocytes – cell-based, JC-1 fluorescence, 3T3-L1 adipocytes, 24 h, 100 nL compound, profiling panel (AID 1168); settings: JC-1 mitochondrial fluorescence, higher = more signal, called active from +8 up or from −8 down
# [7] = JC-1 mitochondrial signal, unstimulated myeloma cells – cell-based, JC-1 fluorescence, RPMI8226, 24 h, 100 nL compound, profiling panel (AID 1169); settings: JC-1 mitochondrial potential fluorescence, higher = more signal
# [8] = JC-1 mitochondrial signal, unstimulated MM1S myeloma – cell-based, JC-1 fluorescence, 24 h, 100 nL compound, profiling panel (AID 1170); settings: MM1S mitochondrial potential, higher = more signal
# [9] = resazurin metabolic signal in A549 cells – cell-based, resazurin fluorescence, 24 h, PK04 Diversity Set, profiling panel (AID 1171); settings: A549 viability, higher = more signal, called active from +8 up or from −8 down
# [10] = resazurin metabolic signal in HepG2 cells – cell-based, resazurin fluorescence, 24 h, PK04 Diversity Set, profiling panel (AID 1172); settings: HepG2 viability, higher = more signal
# [11] = budding yeast growth changes without added modifier – OD600, strain BY4716, 24 h, basal condition, primary screen (AID 1173); settings: S. cerevisiae BY4716 growth, OD600, 24 h; higher = more signal, called active from +8 up or from −8 down
# [12] = viability profiling in MM1S myeloma cells – cell-based, resazurin fluorescence, basal, 24 h, PK04 Diversity Set, profiling panel (AID 1174); settings: higher = more signal, called active from +8 up or from −8 down
# [13] = target: Dihydroorotate dehydrogenase (quinone), mitochondrial (Plasmodium falciparum (isolate 3D7)) (UniProt Q08210); experiment: inhibition of P. falciparum DHODH – biochemical, C-terminal His tag, absorbance 600 nm, primary screen (AID 1175); settings: PfDHODH enzyme, DCIP absorbance 600 nm; higher = more signal, called active from +8 up or from −8 down;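 further: recombinant parasite enzyme with a five histidine tag at its C terminus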
# [14] = growth modulation of vineyard yeast isolate – strain RM11-1a, OD600, basal, 24 h, primary screen (AID 1177);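 further: cultures grown under basal conditions with no added stressor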; settings: S. cerevisiae RM11-1a growth, OD600, 24 h; higher = more signal, called active from +8 up or from −8 down
# [15] = growth of efflux-deficient E. coli DRC39 – strain DRC39, OD650, 24 h, E. coli filamentation inducers, primary screen (AID 1178);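 further: growth measured as culture turbidity by optical density at 650 nm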; settings: E. coli DRC39 acrAB, higher = more signal, called active from +8 up or from −8 down
# [16] = growth of efflux-deficient E. coli DRC39 – strain DRC39, OD650, 48 h, E. coli filamentation inducers, primary screen (AID 1179);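 further: screen aims at cell division blockers that make cells filament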; settings: E. coli DRC39 delta-acrAB growth, higher = more signal, called active from +8 up or from −8 down
# [17] = viability profiling in RPMI8226 myeloma cells – cell-based, resazurin fluorescence, basal, 24 h, PK04 Diversity Set, profiling panel (AID 1180); settings: higher = more signal;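 further: RPMI8826 multiple myeloma cell line at 5000 cells per well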
# [18] = target: E3 ubiquitin-protein ligase XIAP (Homo sapiens) (UniProt P98170); experiment: small molecules binding XIAP protein – biophysical, small-molecule microarray, fluorescence 635 nm, primary screen (AID 1181); settings: higher = more signal;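 further: score merges 667 nm emission and signal to noise over triplicate slides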
# [19] = system: XIP peptide (Xip251-270) binding; experiment: XIP fragment 251-270 binding compounds – biochemical, small-molecule microarray, fluorescence 635/667 nm, 0.1 µg/mL protein, primary screen (AID 1182); settings: fluorescent protein binding, 635 nm, higher = more signal, called active from +8 up or from −8 down
# [20] = system: XIP peptide (Xip251-270); experiment: compounds binding XIP fragment 251-270 – biochemical, small-molecule microarray, fluorescence 635/667 nm, 0.5 µg/mL protein, primary screen (AID 1183); settings: fluorescence 635 nm, higher = more signal
# Dihydroorotate dehydrogenase (quinone), mitochondrial (Plasmodium falciparum (isolate 3D7)), sequence (Q08210 whole entry, looked up): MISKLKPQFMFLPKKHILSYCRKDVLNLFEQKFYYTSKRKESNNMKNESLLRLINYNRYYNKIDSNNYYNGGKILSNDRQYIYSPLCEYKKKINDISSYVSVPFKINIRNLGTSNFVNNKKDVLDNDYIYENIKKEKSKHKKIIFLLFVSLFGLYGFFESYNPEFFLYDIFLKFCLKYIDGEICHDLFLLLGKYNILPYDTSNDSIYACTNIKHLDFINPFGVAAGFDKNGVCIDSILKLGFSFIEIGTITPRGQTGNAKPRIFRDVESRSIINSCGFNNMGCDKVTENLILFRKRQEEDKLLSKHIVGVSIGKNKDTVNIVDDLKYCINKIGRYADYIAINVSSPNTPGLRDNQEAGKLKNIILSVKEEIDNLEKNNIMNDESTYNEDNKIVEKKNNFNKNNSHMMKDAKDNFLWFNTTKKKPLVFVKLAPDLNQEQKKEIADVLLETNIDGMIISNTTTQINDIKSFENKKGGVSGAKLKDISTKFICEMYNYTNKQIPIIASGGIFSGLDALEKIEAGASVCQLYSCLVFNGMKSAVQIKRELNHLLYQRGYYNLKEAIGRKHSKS
# E3 ubiquitin-protein ligase XIAP (Homo sapiens), sequence (P98170 whole entry, looked up, the tested form may be a part): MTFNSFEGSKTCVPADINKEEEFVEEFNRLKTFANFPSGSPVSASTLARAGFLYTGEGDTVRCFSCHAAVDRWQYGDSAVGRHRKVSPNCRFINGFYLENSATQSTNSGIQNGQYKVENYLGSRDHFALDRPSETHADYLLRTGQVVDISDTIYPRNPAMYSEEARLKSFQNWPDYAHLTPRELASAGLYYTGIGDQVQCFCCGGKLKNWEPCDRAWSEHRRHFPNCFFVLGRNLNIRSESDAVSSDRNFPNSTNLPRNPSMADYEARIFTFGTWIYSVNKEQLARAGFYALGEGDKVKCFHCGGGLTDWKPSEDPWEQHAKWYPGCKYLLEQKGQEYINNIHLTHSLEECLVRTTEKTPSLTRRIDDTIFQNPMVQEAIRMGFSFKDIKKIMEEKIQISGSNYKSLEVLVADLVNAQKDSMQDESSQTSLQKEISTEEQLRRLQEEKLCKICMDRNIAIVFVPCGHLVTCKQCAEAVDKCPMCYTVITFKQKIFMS
SMILES,z-score [1],z-score [2],z-score [3],z-score [4],z-score [5],z-score [6],z-score [7],z-score [8],z-score [9],z-score [10],z-score [11],z-score [12],composite z-score [13],z-score [14],z-score [15],z-score [16],z-score [17],composite z-score [18],composite z-score [19],composite z-score [20]
CN(C)CCCC[C@@H]1NC(=O)[C@@H]2C[C@H](C(=O)NCCCCCNC(=O)CS)[C@H](c3cccc(OCCO)c3)N2C1=O,1.56,-1.33,-0.669,-0.348,0.902,0.533 (inactive),0.526,0.249,-0.42 (inactive),-0.0484,-1.86 (inactive),0.78 (inactive),-1.83 (inactive),-2.53 (inactive),0.431 (inactive),-0.248 (inactive),0.608,-0.135,0.62 (inactive),-0.351
C=CCN1C(=O)[C@@]2(O[C@@H](CCO)[C@H]([Si](C)(C)c3ccc(OC)cc3)[C@H]2C)c2cc(N(C=O)c3ccccc3)ccc21,0.412,-4.73,-2.68,-4.39,-2.22,1.53 (inactive),-1.05,-2.14,-4.7 (inactive),-6.2,-0.425 (inactive),-8.88 (active),-0.459 (inactive),-0.592 (inactive),2.62 (inactive),1.81 (inactive),-6.21,-0.0203,0.527 (inactive),0.345
COCCCNC(=O)[C@@]1(Cc2ccccc2)N=C(c2ccc(OCCCO)cc2)O[C@H]1c1ccccc1N=[N+]=[N-],1.95,-0.121,-1.67,-4.02,1.12,2.93 (inactive),-1.1,-0.433,-1.83 (inactive),0.357,0.346 (inactive),-1.13 (inactive),1.37 (inactive),2.42 (inactive),1.22 (inactive),0.18 (inactive),-2.12,0.085,0.619 (inactive),-0.473
CO[C@H]1O[C@H](CO)[C@@H](OC(=O)Nc2ccccc2)[C@H](OC(=O)Nc2ccccc2-c2ccccc2)[C@H]1OC(=O)Nc1ccccc1-c1ccccc1,1.59,-4.94,-3.51,-4.34,-1.05,3.65 (inactive),-1.17,-1.64,-6.11 (inactive),-4.93,-2.12 (inactive),-6.52 (inactive),-0.551 (inactive),0.145 (inactive),0.218 (inactive),-0.414 (inactive),-5.34,0.113,1.32 (inactive),0.896
COc1ccc(C#Cc2ccc3c(c2)[C@]2(C(=O)N3)[C@H](c3ccc(O)cc3)N3[C@H](c4ccccc4)[C@H](c4ccccc4)OC(=O)[C@H]3[C@@H]2C(N)=O)cc1,1.39,-4.79,-3.41,-4.61,-2.81,-0.0696 (inactive),-1.32,-1.66,-1.62 (inactive),-0.424,-0.379 (inactive),-6.51 (inactive),0.255 (inactive),1.47 (inactive),0.277 (inactive),0.464 (inactive),-6.8,0.237,0.0982 (inactive),0.542
C=C(C(=O)CC[C@@H](OC(C)=O)c1ccccc1OCCO)C(C)C,-0.161,-0.9,-0.951,0.0365,-0.75,0.544 (inactive),-0.0109,0.0542,0.788 (inactive),0.166,-13 (active),0.932 (inactive),-3.59 (inactive),0.0933 (inactive),1.33 (inactive),0.928 (inactive),1.57,-0.0163,0.888 (inactive),0.565
COC(=O)[C@@]1(CCC(=O)OC(C)(C)C)COC(c2ccc(OCCCO)cc2)=N1,1.52,-0.528,0.203,-0.0712,-0.407,-0.0189 (inactive),0.614,0.396,0.307 (inactive),0.863,-1.27 (inactive),0.867 (inactive),-0.402 (inactive),-0.612 (inactive),2.83 (inactive),1.14 (inactive),1.1,-0.217,-0.191 (inactive),-1.66
O=C(NO)[C@]1(Cc2ccccc2)N=C(c2ccc(OCCCO)cc2)O[C@@H]1c1ccccc1,1.33,1.18,1.87,-0.459,1.59,1.3 (inactive),-0.737,1.02,1.02 (inactive),1.47,-2.78 (inactive),1.41 (inactive),0.461 (inactive),-4.43 (inactive),2.26 (inactive),2.18 (inactive),0.963,0.0402,-0.592 (inactive),-1.32
COc1c(C)cc(-c2cc3c(c(CCc4ccccc4)n2)[Si](C(C)C)(C(C)C)OC3)cc1C,1.27,-0.277,-1.5,0.0965,-2.26e-05,0.334 (inactive),0.667,0.168,1.38 (inactive),1.64,-0.966 (inactive),1.93 (inactive),-0.545 (inactive),-1.43 (inactive),1.75 (inactive),1.08 (inactive),1.37,-0.172,0.461 (inactive),-0.436
